Bioassay records from PubChem BioAssay.
The list is not random: actives were taken first. Their share in the collection is about 6.2%.
HCMV antiviral: blocks human cytomegalovirus replication; HFF cells, HCMV-luciferase reporter, 72 h; active compounds read low; activity change, negative = inhibition, % at 57.5 µM; actives 4.5% (n = 410,000); AID 1259415; in the data active = activity change below about -60%; inconclusive = no clear call, values can overlap the other calls; inactive = above about -39%
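Two-dose cell screen: HFF monolayers treated with compounds and infected with luciferase-expressing HCMV at 1 PFU/cell, 72 h at 37C, then lysed for luciferase measurement.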
FMDV antiviral: antivirals against foot and mouth disease virus; FMDV antiviral cell-based qHTS; Potency, µM (doses to about 57.9 µM), inactives show at the highest dose activity change, negative = inhibition, actives largely listed as inhibitors; actives 1.2% (n = 410,000); calls by dose curve; tested in HEK293T cells; note: read-out not given here; potency is the fitted concentration of half-maximal effect; nearly all actives have a fitted effect of over 45% in size
LASV entry inh: Lassa virus entry inhibition | Lassa virus pseudotype entry inhibition, cell reporter | actives 1.2% (n = 300,000) | Potency, µM (doses to about 37.9 µM), inactives show at the highest dose activity change, negative = inhibition, usual class: inhibitors; calls by dose curve; tested in HEK293 cells; note: potency is the fitted concentration of half-maximal effect; nearly all actives have a fitted effect of over 50% in size
MARV entry inh: blocks Marburg virus binding to or entry into cells; Marburg virus pseudotyped entry inhibition, cell reporter; AID 540276; Potency, µM (titrated, usually from 37.8 µM), inactives show top-dose activity change, negative = inhibition, usual class: inhibitors; actives 1.8% (n = 300,000); calls by dose curve; tested in HEK293 cells; note: potency is the fitted concentration of half-maximal effect
* hit, by the source's call; ? = inconclusive; · = not tested or not shown; ! = not confirmed by another sample; [ ] = another dose, or the depositor's remark. % is set by controls: 0 for no effect and ±100 for the full control effect.

SMILES	HCMV antiviral	FMDV antiviral	LASV entry inh	MARV entry inh
COCCN1CCN(C(=O)c2cnn(-c3ncc4c(n3)-c3ccc(OC)cc3CC4)c2C2CC2)CC1	·	-22%	·	·
O=C(Nc1ccc(F)c(F)c1)c1oc2ccccc2c1NC(=O)C1CCCO1 (stereo not given)	-65*	-9%	0%	1%[46.1 µM]
O=C(Cn1c(=O)oc2cc(S(=O)(=O)NCc3ccccc3)ccc21)NCc1ccccc1Cl	0	11%	-24%[46.1 µM]	·
CC(=O)N1CCSc2ccc(S(=O)(=O)NCCc3ccc(C)cc3)cc21	0	26%	7.9µM*	?
COC(=S)Nc1cccc(C(F)(F)F)c1	31	-11%	-1%	3%[46.1 µM]
Nc1c(S(=O)(=O)c2cccs2)c2nc3ccccc3nc2n1/N=C/c1cccc(O)c1	-103*	40µM*	?	?
COc1ccc(C(=O)/C=C/C(=O)N(CC(=O)NC2CCCCC2)Cc2ccccc2)c(O)c1	-99*	8.9µM*	4µM*	?
O=C(CC(=O)N/N=C/c1ccc(C(=O)O)cc1)NCCc1ccccc1	-97*	-1%	·	·
COc1ccc(-c2nc3cc(NC(=O)Cc4ccc(OC)c(OC)c4)ccc3o2)cc1	-76*	?	-20%	?
CN(c1ccccc1)S(=O)(=O)c1ccc(NC(=O)CC(=O)c2ccccc2)cc1	-33	40µM*	-19%	-43%
COc1cccc(C(=O)Nc2cccc(OCc3cc(=O)n4cccc(C)c4n3)c2)c1	-21	?	23%[46.1 µM]	·
C[C@H]1COc2cc(NCCO)ccc2S(=O)(=O)N1	2	·	·	·
CCCCS(=O)(=O)c1nc(-c2ccc(Br)cc2)cc(-c2ccccc2)c1C#N	?	?	1%[46.1 µM]	·
Cc1ccc2nc(SCC3CCCCO3)[nH]c2c1 (stereo not given)	-7	?	?	2.8µM*
O=C(CCCN1C(=O)/C(=C\c2cccs2)SC1=S)Nc1cccnc1	-93*	0%	-14%	-21%
CC(C#N)Sc1ccc(S(=O)(=O)N2CCCCC2)cn1 (stereo not given)	0	?	·	·
CC1(C)OC(=O)C(=CC2=NCCC2)C(=O)O1	·	·	·	0%
CCCCCCCCCCOC(=O)Cn1c(COc2ccc(Cl)cc2)[n+](C)c2ccccc21	-40	?	·	·
COCc1cc(=O)[nH]c(Nc2nc(C)c3cc(OC)ccc3n2)n1	·	·	·	-1%
c1ccc(-n2cccc2CNC2CCCCC2)cc1	·	·	2%	21µM*
Cc1ccc(Cn2nc(C)c(NC(=O)CSc3nc4c(c(C(F)(F)F)n3)CCc3ccccc3-4)c2C)cc1	?	?	3%	25%
COc1ccc2cc3cc(C(=O)NC4CC4)sc3nc2c1	62	16µM*	·	·
CCOC(=O)[C@H](C)Sc1nc(-c2cccs2)ccc1C#N	·	·	·	-1%
COc1cccc(/C=C(/C(=O)OCC(N)=O)c2ccccc2)c1	-18	-19%	·	-9%[46.1 µM]
COc1ccccc1C1CN(Cc2cn(C)nc2C)Cc2ccccc2O1 (stereo not given)	·	-11%	·	·
SMILES	HCMV antiviral	FMDV antiviral	LASV entry inh	MARV entry inh
CCc1ccc(NC(=O)CN2C(=O)CCSc3ccccc32)cc1	11	-7%	·	0%[46.1 µM]
CCc1nc(N2CCCCC2C)c2oc3ccccc3c2n1 (stereo not given)	-26	?	?	18µM*
O=[S+]1([O-])C[C@H](N2CC[C@@H](O)C2)[C@H](COCc2ccccc2)N1	·	·	-4%[46.1 µM]	·
CCCCNc1c(-c2ccc(OC)c(SC3CCCCC3)c2)nc2cc(C)ccn12	-19	25µM*	·	·
COc1ccc(CCNCC2C(Oc3ccc(Cl)cc3)C(=O)N2c2ccccc2C)cc1OC (stereo not given)	?	?	5%[46.1 µM]	11µM*
N#Cc1c(NC(=O)CSc2ncn[nH]2)sc2c1CCCC2	-37	?	2.3µM*	?
O=C(CCl)Nc1ccc(S(=O)(=O)NC2=NCCCCC2)cc1	-37	32µM*	?	?
Nc1ccc(-c2nc3cc(N)ccc3s2)cc1	58	-11%	?	?
FC(F)(F)c1ccccc1Cc1c(-c2ccco2)nc2ccc(Cl)cn12	-110*	?	·	·
O=C(C1CCC(Cn2c(=S)[nH]c3ccccc3c2=O)CC1)N1CCN(c2ccccn2)CC1 (stereo not given)	-91*	22µM*	?	-7%[46.1 µM]
COc1ccccc1Nc1nc(N2CCCC2)nc(N2CCOCC2)n1	4	-17%	·	·
O=C(Nc1cccc(Cl)c1)Nc1cc(S(=O)(=O)N2CCOCC2)ccc1N1CCCC1	-80*	?	?	?
Cc1cc(C(C)(C)C)cc(C)c1S(=O)(=O)N1CCN(C(=O)c2cc([N+](=O)[O-])c[nH]c2=O)CC1	-64*	?	?	-3%[46.1 µM]
